Here are results for 6 compounds from PubChem BioAssay.

Each structure is given as a SMILES string. Several values for one entry are separate records, joined by “and”; a condition that tells them apart may be missing. Equal entries are not always repeated. Results filed as inconclusive are left out. Activity calls are given as the source filed them.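 Rule for the calls, unless noted: active = compounds whose cell count with miR-34 switched on is under 0.7 times the count with it off; inactive = the rest.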

Test [1] has as its system Aerobactin synthetase IucA (Klebsiella pneumoniae). The experiment in a line: inhibition of K. pneumoniae IucA enzyme – biochemical, Tocris library, absorbance (AID 1345561; call rule not given here;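 note: 100% = enzyme without compound and 0% = no enzyme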). Particulars: purified IucA enzyme assay, absorbance (OD) read-out; stronger effect = lower value;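 tested at 8 µM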.
Test [2] can be described thus: viability loss in pontine glioma line – cell-based, SU-DIPG-XIII, MIPE4.0, CellTiter-Glo, qHTS, dose response (AID 1347061; cut-off not given, nearly all actives have AC50 up to about 37 µM;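 note: cells exposed to compound for 48 hours before readout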). Particulars: CellTiter-Glo ATP luminescence. In general terms: ATP-based viability assays read luminescence as a measure of living cells.
A short description of test [3]: viability loss in pontine glioma line – cell-based, JHH-DIPG-1, MIPE4.0, CellTiter-Glo, qHTS, dose response (AID 1347062; cut-off not given, nearly all actives have AC50 up to about 27 µM). To be noted: JHH-DIPG-1 viability, CellTiter-Glo ATP luminescence.
Test [4] can be described thus: viability loss in pontine glioma line – cell-based, SU-DIPG-IV, MIPE4.0, CellTiter-Glo, qHTS, dose response (AID 1347063; cut-off not given, nearly all actives have AC50 up to about 30 µM;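 note: compound exposure lasted 48 hours before the viability readout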). Particulars: CellTiter-Glo ATP luminescence.
Test [5] can be described thus: JHH-DIPG-1 glioma cell viability, MIPE5.0 library, CellTiter-Glo luminescence, qHTS (AID 1347067; cut-off not given, nearly all actives have AC50 up to about 26 µM;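 note: cells exposed to compound for 48 hours before readout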). Particulars: JHH-DIPG-1 glioma viability, CellTiter-Glo ATP luminescence.
Test [6] in a line: growth inhibition of DIPG cells – cell-based, MIPE5.0 library, qHTS (AID 1347068; cut-off not given, nearly all actives have IC50 up to about 30 µM). Particulars: SU-DIPG-XXV viability. (Quantitative high-throughput screening tests each substance at several concentrations.)
A short description of test [7]: viability loss with induced miR-34 in A549 – imaging, A549 dox-inducible miR-34, nuclei and caspase counts, primary screen (AID 1347080). To be noted: A549 miR-34 inducible, Hoechst nuclei count, 48 h.
Test [8] is described as follows: galactose survival enhancers in mitochondrial complex I cybrids – cell-based, galactose medium, ATP luminescence, primary screen (AID 1645843;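 active = z-score of at least 1.8 in each of two replicates, scored against plate mean and spread of sample wells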;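 note: positive z means more ATP and so rescue of galactose-driven cybrid death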). To be noted: complex I mutant cybrid cells, 72 h, stronger effect = higher value.
The nature of test [9]: viability loss in pontine glioma line – cell-based, SU-DIPG-XIII, MIPE5.0, CellTiter-Glo, qHTS, dose response (AID 1347064; cut-off not given, nearly all actives have AC50 up to about 23 µM;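 for AC50: cells exposed to compound for 48 hours before the viability read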). Particulars: CellTiter-Glo ATP luminescence.
Test [10] is described as follows: growth inhibition of DIPG cells – cell-based, MIPE4.0 library, CellTiter-Glo luminescence, qHTS (AID 1347066; cut-off not given, nearly all actives have AC50 up to about 30 µM;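 note: cells exposed to compound for 48 hours before readout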). Particulars: SU-DIPG-VI viability, CellTiter-Glo ATP luminescence.
Test [11] in a line: chitosan synthesis blockers in C. neoformans – flow cytometry, Cibacron Brilliant Red staining (AID 1347148; call rule not given here;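 note: compound exposure lasted three days at 37 degrees C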). To be noted: Cryptococcus neoformans chitosan, stronger effect = lower value; at 10 µM unless noted.
The nature of test [12]: P. berghei load reduction in hepatocytes – cell-based, HepG2, luciferase luminescence, HepG2 viability, primary screen (AID 624349; in the data active = parasite load remaining mostly below about 12%, no sharp cut-off; inactive = mostly above about 10%;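 note: 100% = mean of DMSO negative control wells on the same plate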). Particulars: P. berghei liver stage in HepG2, luciferase luminescence, concentration not given here; parasite load remaining: stronger effect = lower value; viability: measured here: HepG2 viability without parasites.
A short description of test [13]: compounds altering HSF1 focus formation in cells – imaging, Selleck Cancer Library (AID 1347162; in the data active = plate-normalised HSF1 focus index below about 0.46). Particulars: human cells, HSF1 nuclear foci imaging, at 10 µM; SSMD: measured here: HSF1 foci SSMD mean; cell count: measured here: cell number; plate-normalised HSF1 focus index: stronger effect = lower value.
Test [14] is described as follows: MELAS cybrid and Rieske KO viability enhancers – cell-based, MELAS cybrids, Rieske KO mouse fibroblasts, CellTiter-Glo, primary screen (AID 1508586).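 Note: z relative to plate mean and SD of compound and empty wells.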 To be noted: low glucose.
Setting [15] is: stronger effect = lower value, cell number ratio, induced over uninduced.
Where [16] appears, read: measured here: relative caspase fold change +Dox/-Dox.
Where [17] appears, read: measured here: total cells with miR-34 induction, stronger effect = lower value.
Where [18] appears, read: measured here: total cells without miR-34 induction.

What is called remaining activity is the signal under treatment as a percentage of the control signal. `Nc1ncnc2c1ncn2[C@@H]1O[C@H](CO)C[C@H]1O`: in test [1], the remaining activity was 110% (inactive). Besides, the compound was classed as inactive in [2], in test [3], in [4], in test [5] and in [6]. Moreover, the fold change is 0.951 (inactive) in test [7] (setting [15]) and 1.64 in test [7] (setting [16]). Also, the cell count was 9150 in test [7] (setting [17]) and 9630 in test [7] (setting [18]). Moreover, the z-score in test [8] is -0.55 (inactive).

As usually defined, the AC50 is the midpoint of the concentration-response curve, whichever way the signal moves. For `Clc1ccc(-c2nc3sccn3c2/C=N/OCc2ccc(Cl)c(Cl)c2)cc1`, the remaining activity in [1] is 112% (inactive). The result in [3], in [4], in [10], in [5] and in test [6] was inactive. In addition, in [9], the concentration at half-maximal activity (AC50) was 20.9 µM (active). Moreover, the fold change in test [7] (setting [15]) was 0.906 (inactive) and 0.897 (inactive); in test [7] (setting [16]) it was 1.07 and 1.53. For the same compound, the cell count in [7] (setting [17]) was 4600 and 7870; in [7] (setting [18]), 5080 and 8770. In test [11], the fold fluorescence is 3.64 [at 114.5 µM] (inactive). In addition, the z-score in test [8] is 0.06 (inactive).

What is called viability is the share of living cells, or the viability signal relative to a control. Consider `Oc1ccc(Nc2nc(-c3ccc(Cl)cc3)cs2)cc1`, for which, in test [12], the parasite load remaining was 34.6% (inactive). Also, the viability in test [12] was determined as 65.5%. In [1], the remaining activity was 89% (inactive). Also, the fold change in test [7] (setting [15]) was 0.947 (inactive) and 0.904 (inactive) and 0.869 (inactive); in test [7] (setting [16]), 0.378 and 0.549 and 1.23. The cell count was 4850 and 4920 and 2840 in test [7] (setting [17]); 5120 and 5440 and 3260 in [7] (setting [18]); 6680 in [13]. The compound further showed an SSMD in [13] of 1.25. In test [13], the plate-normalised HSF1 focus index is 1.08 (inactive). Besides, the z-score in test [14] (MELAS cybrid survival, CellTiter-Glo 48 h, stronger effect = higher value) is -0.306; in test [14] (Rieske KO mouse fibroblast survival, CellTiter-Glo 72 h), 2.78; in [8] it was -0.695 (inactive).

Regarding `COc1ccc(Nc2nccc(NCCO)n2)cc1`, in test [1], the remaining activity is 124% (inactive). The result in test [2], in test [3], in test [4], in test [9], in [10] and in [5] was inactive. Moreover, the compound was called inactive in test [6]. Further, the fold change in test [7] (setting [15]) was 0.983 (inactive) and 0.953 (inactive); in test [7] (setting [16]) it was 2.19 and 1.76. The cell count in test [7] (setting [17]) is 6220 and 9200; in test [7] (setting [18]) it was 6320 and 9660. Moreover, in [8], the z-score is -0.315 (inactive).

With `C[C@H](NC(=O)c1sccc1OCc1ccc(Cl)cc1)c1ccccc1`, the remaining activity in test [1] was 124% (inactive). The AC50 in [4] is 18.7 µM (active); in [9], 11.8 µM (active); in [5], 18.6 µM (active). Besides, the compound was called inactive in test [6]. Moreover, the fold change in test [7] (setting [15]) was 1.09 (inactive); in test [7] (setting [16]) it was 1.01. Further, the figures for the cell count in test [7] (setting [17]) and in [7] (setting [18]) were 4320 and 3970, respectively. In addition, the z-score in test [8] is -1.04 (inactive).

On to `O=C(/C=C/c1c(C(=O)O)[nH]c2cc(Cl)cc(Cl)c12)Nc1ccccc1`, for which, in test [1], the remaining activity is 87.2% (inactive). The compound was classed as inactive in [2], in test [3], in test [4] and in test [10]. Besides, the figures for the fold change in [7] (setting [15]) and in [7] (setting [16]) were 0.942 (inactive) and 1.32, respectively. Moreover, the cell count in [7] (setting [17]) amounted to 8890; in [7] (setting [18]) it was 9440. The z-score in [8] was 4.95 (active).
